Screening results (PubChem)
KB-V1 cytotox: qHTS assay for MDR1-selective chemotherapeutics: Primary screen using the drug-selected MDR subline cells KB-V1; KB-V1 MDR cells viability, CellTiter-Glo, 72 h; Potency, µM (doses to about 46.1 µM), usual class: cytotoxic; hit rate 3.4% among 400,000; AID 1347076, 2019; note: nearly all actives have a fitted effect of over 60% in size
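In this primary screen, KB-V1 cells overexpressing P-gp are incubated with library compounds (lowest to highest concentration) for 72 h at 37 degrees C before a luminescent ATP viability read.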
SW480 rereplic: A quantitative high throughput screen for small molecules that induce DNA re-replication in SW480 colon adenocarcinoma cells | Potency, µM (doses to about 46.1 µM), usual class: activators | AID 624297, 2012 | hit rate 1.8% among 340,000 | SW480 DNA re-replication, Hoechst DNA content imaging, 48 h; note: nearly all actives have a fitted effect of over 55% in size
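Cells (250 per well) received 23 nL compound or DMSO by pin tool and were kept 48 hr at 37 C, 5% CO2. Nuclei were then stained with Hoechst for 40 min and scanned for DNA content.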
D3 antag: qHTS of D3 Dopamine Receptor Antagonist: qHTS. D3R cells, DiscoveRx beta-arrestin luminescence, antagonist mode; stronger effect = lower value. max response, negative = inhibition, %. AID 652054, 2013. hit rate 2.5% among 360,000. D(3) dopamine receptor (Homo sapiens), P35462; in the data active = max response below about -50%; inconclusive = no clear call, values can overlap the other calls
Target sequence (P35462 whole entry, looked up): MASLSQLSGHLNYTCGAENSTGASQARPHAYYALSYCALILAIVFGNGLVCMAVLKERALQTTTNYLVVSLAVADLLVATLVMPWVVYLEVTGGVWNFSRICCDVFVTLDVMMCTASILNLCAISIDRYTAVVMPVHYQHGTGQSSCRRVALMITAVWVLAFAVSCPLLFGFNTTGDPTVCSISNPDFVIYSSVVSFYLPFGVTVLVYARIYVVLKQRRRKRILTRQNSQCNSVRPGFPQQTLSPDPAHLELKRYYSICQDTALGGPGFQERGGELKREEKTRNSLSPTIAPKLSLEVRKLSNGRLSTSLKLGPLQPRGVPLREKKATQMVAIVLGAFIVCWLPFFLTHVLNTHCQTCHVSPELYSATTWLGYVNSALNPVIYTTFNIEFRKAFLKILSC
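Cells plated overnight at 1500 cells/well, then exposed to library compounds with dopamine controls for 90 minutes at 37 degrees C. DiscoveRx reagent added for 30–60 minutes at room temperature; luminescence read, quantitative HTS format.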
KB-3-1 cytotox: qHTS assay for MDR1-selective chemotherapeutics: Primary screen using the parental adenocarcinoma cell KB-3-1; KB-3-1 viability, CellTiter-Glo ATP luminescence, 72 h; Potency, µM (highest dose often 46.1 µM), most hits filed as cytotoxic; hit rate 1.4% among 400,000; note: nearly all actives have a fitted effect of over 60% in size
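Using CellTiter-Glo luminescence, growth of non-resistant KB-3-1 adenocarcinoma cells is assessed 72 h after pin-tool compound addition at 37 °C. Normalized responses across the concentration series yield fitted curves.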
MCF10A rerep: A quantitative high throughput screen for small molecules that induce DNA re-replication in MCF 10a normal breast cells; MCF 10A DNA re-replication, Hoechst nuclear intensity, 48 h; Potency, µM (doses to about 46.1 µM), actives largely listed as activators; hit rate 2.9% among 350,000; AID 624296, 2012; note: nearly all actives have a fitted effect of over 50% in size
DRD3 agonist: qHTS of D3 Dopamine Receptor Agonist: qHTS; D(3) dopamine receptor (Homo sapiens), P35462; D3R DiscoveRx beta-arrestin cells, luminescence, 90 min; max activation, %; hit rate 0.58% among 410,000; AID 652048, 2013; in the data active = max activation above about 30%
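Cells at 1500/well, incubated overnight, then treated with pinned compounds (dopamine as control) for 90 min at 37 degrees C. DiscoveRx reagent added for 30 - 60 minutes at room temperature; luminescence read.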
Each line names hits and unclear results; the compound was inactive in the other large screens; ! = not active in a repeat. Most compounds without a hit are left out; they make up all but 8.9% or so of the library. Unless noted, calls come from the whole dose curve; as a rule, active = well fitted curve in the direction sought with a large enough effect; inconclusive = small, poorly fitted or top-dose-only effect, or another doubt; inactive = no such curve, though single readings can be large; an effect the other way counts as inactive or inconclusive.

COc1cc(-c2cc(C(=O)OCC(=O)NC3CC3)c3ccccc3n2)cc(OC)c1OC	DRD3 agonist 32.5
COc1ccc(CN2CCN(CC(O)Cn3c4ccccc4c4ccccc43)CC2)cc1 (configuration not stated)	KB-V1 cytotox 6.5µM, SW480 rereplic inconclusive, KB-3-1 cytotox inconclusive, MCF10A rerep inconclusive
COc1ccc(C(=O)/C=C/c2ccc(N3CCCCC3)c([N+](=O)[O-])c2)c(OC)c1	KB-V1 cytotox inconclusive, SW480 rereplic inconclusive, MCF10A rerep 12µM
COc1ccc(/C=C/C(=O)N(C)CC(=O)Nc2cccc(F)c2)cc1S(=O)(=O)N1CCCCC1	SW480 rereplic 20.6µM, KB-3-1 cytotox 20.6µM, MCF10A rerep inconclusive
CN(Cc1ccccc1)C1CCCN(C(=O)c2ccc(Cl)s2)C1 (configuration not stated)	D3 antag -82
Cc1cccc(C)c1NC(=O)Cn1nc(C)c2sc3ccccc3c2c1=O	none (no result: SW480 rereplic, D3 antag, MCF10A rerep)
COc1ccc(NC(=O)c2nnn(-c3ccc(C(C)C)cc3)c2C)c(OC)c1	none (no result: SW480 rereplic, D3 antag, MCF10A rerep)
CCN1C(=O)/C(=C2/Sc3ccccc3N2CC)S/C1=N\c1ncn[nH]1	KB-V1 cytotox 23.1µM, MCF10A rerep inconclusive
COc1ccc(C(=O)C(C)Sc2nnc(C3CC3)n2C2CC2)cc1 (configuration not stated)	none
C/C(=C\c1ccccc1)CN1CCN(C)CC1	D3 antag -56
Cc1ccc(NC(=O)c2cnc(N3CCN(c4ccccn4)CC3)c3ccccc23)c(Br)c1	KB-V1 cytotox inconclusive, SW480 rereplic inconclusive, KB-3-1 cytotox inconclusive, MCF10A rerep 18.4µM, DRD3 agonist 43.6
COC(=O)[C@@]12C[C@@H](CC(=O)N3CCOCC3)C(=O)N(Cc3ccc4c(c3)OCO4)C1=CCC(C)(C)C2	KB-V1 cytotox inconclusive, D3 antag inconclusive, DRD3 agonist 35 (no result: SW480 rereplic, MCF10A rerep)
COCCN=C1N[C@@H](c2cccc(C(F)(F)F)c2)C(C(=O)OC)=C(C)N1Cc1ccccc1	none
CCOC(=O)C(C)Sc1cc(CS(=O)(=O)c2ccccc2)nc(-c2ccccc2)n1 (configuration not stated)	KB-V1 cytotox 21µM
COc1ccc(-c2cnc(C)o2)cc1S(=O)(=O)Nc1ccc(F)cc1F	none (no result: SW480 rereplic, D3 antag, MCF10A rerep)
Nc1ccc(/C=C/c2cccc3cccnc23)cc1	none (no result: SW480 rereplic, D3 antag, MCF10A rerep, DRD3 agonist)
CCOc1ccc(C2=Nc3ccc(Br)cc3C(c3ccc(N4CCOCC4)cc3)=NN2)cc1	none
COc1ccc(-c2c3c(=O)n(C)c(=O)n(C)c3c3n2-c2ccccc2NC3c2ccccc2OC)cc1 (configuration not stated)	KB-V1 cytotox inconclusive (no result: SW480 rereplic, D3 antag, MCF10A rerep)
COc1cccc(-c2nc(CS(=O)(=O)CC(=O)Nc3c(C)cc(C)cc3C)c(C)o2)c1	none (no result: SW480 rereplic, D3 antag, MCF10A rerep)
COc1cccc(OCCCN2CCCCC2)c1	none
C=C(C)c1cccc(C(C)(C)NC(=O)N2CCC(C)CC2)c1	KB-V1 cytotox 18µM
Cc1ccccc1-c1nnc(CN2CCN(c3cc(Cl)ccc3C)CC2)o1	KB-V1 cytotox inconclusive (no result: SW480 rereplic, D3 antag, MCF10A rerep)
CCOc1ccc(Br)cc1S(=O)(=O)NC1CC(C)(C)NC(C)(C)C1	SW480 rereplic 0.517µM
CC(C)CCNc1ncnc2c1nnn2Cc1ccccc1Cl	KB-V1 cytotox 13µM
CCOC(=O)N1CCC(Nc2nc3ccccc3n3nnnc23)CC1	KB-V1 cytotox 2.31µM, MCF10A rerep inconclusive
COc1ccc(CC(=O)OCC(=O)N2N=C(c3ccccc3)CC2c2ccc(OC)cc2)cc1 (configuration not stated)	KB-V1 cytotox 21µM, MCF10A rerep inconclusive
Cc1ccc(S(=O)(=O)Nc2ccc3ccccc3c2[N+](=O)[O-])cc1	MCF10A rerep 18µM
CCC1CCCCN1C(=O)Cn1c(=O)n(-c2ccc(Cl)c(Cl)c2)c(=O)c2c(C)c(C(=O)N(C)C)sc21 (configuration not stated)	none (no result: KB-V1 cytotox, SW480 rereplic, D3 antag, KB-3-1 cytotox, MCF10A rerep)
Cc1cc(C)c2c(N)c3cccc(C)c3nc2n1	KB-V1 cytotox 8.2µM, SW480 rereplic 16.4µM, KB-3-1 cytotox 7.31µM, MCF10A rerep 20.6µM
COCCn1c(=O)[nH]c2cc(C(=O)NCCN3CCN(c4ccccc4F)CC3)ccc2c1=O	D3 antag -56.5, MCF10A rerep inconclusive
COc1ccc(NC(=O)c2sc3nc4n(c(=O)c3c2C)CCC4)c(OC)c1	none (no result: SW480 rereplic, D3 antag, MCF10A rerep)
COc1c(C)cc(Br)cc1C(=O)Nc1ccccc1N1CCN(C(=O)c2ccccc2)CC1	KB-V1 cytotox 23µM, KB-3-1 cytotox inconclusive
CC(=O)OCC1OC(OC2C[C@]3(C)C(CC(O)C4C([C@](C)(CCC=C(C)C)OC5OC(CO)C(O)C(O)C5O)CC[C@]43C)[C@@]3(C)CCC(O)C(C)(C)C23)C(O[C@@H]2OC(C)C(O)C(O)C2O)C(O)C1O (some centres not stated)	MCF10A rerep 0.52µM
CSc1nsc(/C=C/Nc2ccc(C)c(C)c2)c1C#N	SW480 rereplic 18µM, MCF10A rerep 1.2µM
CN(Cc1cccs1)C(=O)c1ccc(S(=O)(=O)N2CCCCC2)cc1	KB-V1 cytotox inconclusive
CC12CCC(C(=O)N(CCCN3CCN(Cc4ccccc4)CC3)C1=O)C2(C)C (configuration not stated)	KB-V1 cytotox inconclusive, MCF10A rerep inconclusive
Cc1noc(C)c1S(=O)(=O)N(CC(=O)NCc1ccccc1Cl)c1ccc(C(C)C)cc1	none (no result: SW480 rereplic, D3 antag, MCF10A rerep)
Cc1ccc(CCNC(=O)c2sc3nc4n(c(=O)c3c2C)CCCC4)cc1	none (no result: SW480 rereplic, D3 antag, MCF10A rerep)
O.O=C([O-])CC([S-])C(=O)[O-].[Au+].[Na+].[Na+] (configuration not stated)	none (no result: KB-V1 cytotox, SW480 rereplic, D3 antag, KB-3-1 cytotox, MCF10A rerep)
Cc1ccccc1NC(=O)NCCCN1CCN(c2ccccc2)CC1	D3 antag inconclusive, DRD3 agonist 50
Cc1cccc(C)c1OCCCCN1CCCCC1	none
Cc1cc(-c2csc(NC(=O)c3ccc(=O)[nH]c3)n2)c(C)n1Cc1ccccc1	none
CCCN(CC(=O)Nc1cc(C)on1)CC(=O)Nc1ccc(F)c(F)c1F	KB-V1 cytotox 4.61µM
COc1ccc(/C=C/C(=O)Nc2ccc3nc4c(c(Nc5ccc(OC)c(OC)c5)c3c2)CCCC4)cc1	none (no result: KB-V1 cytotox, SW480 rereplic, D3 antag, KB-3-1 cytotox, MCF10A rerep)
COc1ccccc1CCNC(=O)c1c(N)[nH]c(C(=O)c2ccccc2)c1-c1ccc(Br)cc1	KB-V1 cytotox 15µM, KB-3-1 cytotox inconclusive (no result: SW480 rereplic, MCF10A rerep)
